The results in this text go back to PubChem BioAssay (Tox21).

Inconclusive results are not listed. Values without a mark were called inactive. The source made the active and inactive calls. Unless noted, calls follow the shape of the dose curve; as a rule, active = well fitted curve in the direction sought with a large enough effect in the repeat runs; inconclusive = weak or mixed curves; inactive = no such curve, though single readings can be large; an effect the other way counts as inactive or inconclusive.

Assay [1] can be described thus: qHTS assay to identify small molecule agonists of the vitamin D receptor (VDR) signaling pathway - cell viability counter screen (AID 743224). Also: nearly all actives have a fitted effect of over 50% in size. Also: potency is read from the fitted curve at half-maximal effect. Summed up: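 Compounds were pin-transferred onto VDR-bla cells plated 4 h earlier; following 16 h incubation at 37C, cell viability was quantified by CellTiter-Glo luminescence after 30 min at room temperature.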
Assay [2] is described as follows: qHTS assay to identify small molecule agonists of the NFkB signaling pathway (AID 1159509; active = well fitted curve in the direction sought with a large enough effect in the signal ratio in the repeat runs, not every such curve was filed as active; the % refers to the signal ratio; also: series mostly up to about 61 µM; % is scaled to controls: 0 for no effect and ±100 for the full control effect). An outline of the steps:
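Pathway activation was measured in ME-180 cells stably expressing beta-lactamase under NF-kB response element control. Substrate cleavage was read as the 460/530 nm emission shift after 5 hr compound incubation.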
A general note: Quantitative high-throughput screening tests each substance at several concentrations.

A short description of assay [3]: qHTS assay to identify small molecule agonists of the NFkB signaling pathway - cell viability counter screen (AID 1159515; calls by dose curve; also: series mostly up to about 61 µM; % is scaled to controls: 0 for no effect and ±100 for the full control effect; nearly all actives have a fitted effect of over 55% in size). An outline of the steps:
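Parallel cytotoxicity counter screen in ME-180 cells carrying an NFkB-response-element beta-lactamase reporter, 2,000 cells/well. Compound exposure lasted 5 hr at 37 C, 5% CO2. Cell viability was quantified by CellTiter-Glo luminescence.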

A short description of assay [4]: qHTS assay to identify small molecule agonists of the endoplasmic reticulum stress response signaling pathway (AID 1159516; active = well fitted activation curve with a large enough effect in the signal ratio in the repeat runs, not every such curve was filed as active; the % refers to the signal ratio; also: % is scaled to controls: 0 for no effect and ±100 for the full control effect). Summed up:
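Using a HeLa line with an ESRE-driven beta-lactamase gene, agonist activity was measured by FRET substrate fluorescence (460 and 530 nm emission) after cells were treated with compounds for 5 hr at 37 C and 5% CO2.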

Assay [5] in a line: qHTS assay to identify small molecule agonists of the endoplasmic reticulum stress response signaling pathway - cell viability counter screen (AID 1159517; calls by dose curve;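 also: HeLa cells carrying an ER stress response element beta-lactamase reporter; series mostly up to about 61 µM; % is scaled to controls: 0 for no effect and ±100 for the full control effect; nearly all actives have a fitted effect of over 50% in size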). An outline of the steps:
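In parallel with the ESRE reporter read, cytotoxicity was scored by CellTiter-Glo luminescence (30 min, room temperature) on HeLa ESRE-bla cells dosed for 5 hr.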

A short description of assay [6]: qHTS assay to identify small molecule antagonists of the retinoid-related orphan receptor gamma (ROR-gamma) signaling pathway - cell viability counter screen (AID 1159520). Also: % is scaled to controls: 0 for no effect and ±100 for the full control effect; nearly all actives have a fitted effect of over 50% in size. An outline of the steps: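 Tet-on ROR gamma CHO cells were given compounds for 2 hr, then doxycycline hyclate at 1 uM final, and incubated 16 hr at 37 C. Viability was measured as ATP content by CellTiter-Glo luminescence.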

The nature of assay [7]: qHTS assay to identify small molecule agonists of the AP-1 signaling pathway - cell viability counter screen (AID 1159525; calls by dose curve; also: nearly all actives have a fitted effect of over 55% in size). An outline of the steps:
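Same-well cytotoxicity counter screen of the Tox21 10K library in ME-180 cells. The readout is ATP-dependent luminescence after 5 h compound treatment. Data are normalised to DMSO and tetra n-octyl ammonium bromide controls.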

The target in assay [8] is Retinoic acid receptor RXR-alpha (Homo sapiens) (UniProt P19793). Kind of assay: qHTS assay to identify small molecule agonists of the RXR signaling pathway (AID 1159527; calls by dose curve; also: % is scaled to controls: 0 for no effect and ±100 for the full control effect; nearly all actives have a fitted effect of over 35% in size). Summed up:
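Compounds in DMSO were added to RXR-alpha-UAS-bla HEK 293T cells kept in 2% charcoal-stripped serum, and incubated 16 hr at 37 C with 5% CO2. Reporter signal came from a 2 hr B/G FRET substrate step.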

Assay [9] in a line: qHTS assay to identify small molecule agonists of the RXR signaling pathway - cell viability counter screen (AID 1159529). Also: nearly all actives have a fitted effect of over 50% in size. Also: potency is read from the fitted curve at half-maximal effect. Summed up: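 Counter screen: CellTiter-Glo luminescence. Cells: RXR-alpha-UAS-bla HEK 293T. Medium: 2% charcoal-stripped FBS. Treatment: 16 h, 37 C. Reagent incubation: 30 min, RT.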
Assay [10] can be described thus: qHTS assay to identify small molecule antagonists of the retinoid acid receptor (RAR) signaling pathway - cell viability counter screen (AID 1159551). Also: % is scaled to controls: 0 for no effect and ±100 for the full control effect; nearly all actives have a fitted effect of over 35% in size. Summed up: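 ATP-based viability, C3RL4 cells, 6 h at 37 C with 1 uM final retinol co-added after compound; luminescence read 30 min post CellTiter-Glo, RT.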
The nature of assay [11]: qHTS assay to identify small molecule agonists of the retinoic acid receptor (RAR) signaling pathway (AID 1159553). Also: % is scaled to controls: 0 for no effect and ±100 for the full control effect. An outline of the steps: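 Quantitative high-throughput format: the Tox21 10K library was tested on C3RL4 RARE-luciferase cells for 6 hr at 37 C and 5% CO2, with luminescence measured after a 30 min room-temperature reagent step.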
Assay [12] is described as follows: qHTS assay to identify small molecule agonists of the AP-1 signaling pathway (AID 1159526; calls by dose curve; also: % is scaled to controls: 0 for no effect and ±100 for the full control effect).
Assay [13] can be described thus: qHTS assay to identify small molecule antagonists of the vitamin D receptor (VDR) signaling pathway - cell viability counter screen (AID 743225). Summed up:
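Same-well multiplex: following 16 h treatment of HEK 293T cells carrying a UAS-driven beta-lactamase reporter with compound and agonist (3 nM final), and a 2 h FRET substrate step, CellTiter-Glo was added and luminescence read after 30 min.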

A short description of assay [14]: qHTS assay to identify small molecule antagonists of the estrogen related receptor (ERR) signaling pathway - cell viability counter screen (AID 1224818). An outline of the steps: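 Quantitative high-throughput viability counter screen in ERR cells. Compounds (DMSO) incubated 17.5 h at 37 C; read-out was CellTiter-Fluor fluorescence.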
A short description of assay [15]: qHTS assay to identify small molecule antagonists of the estrogen related receptor signaling pathway with the pleiotropic PPARgamma coactivator (PGC) cell viability counter screen (AID 1224822). Summed up:
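Cytotoxicity in the PGC/ERR cell line is assessed with CellTiter-Fluor, read as fluorescence intensity 30 min after reagent addition, following 17.5 h compound treatment at 37 C.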

The nature of assay [16]: qHTS assay to identify small molecule antagonists of the retinoic acid receptor (RAR) signaling pathway (AID 1159552; also: nearly all actives have a fitted effect of over 50% in size; also: potency is read from the fitted curve at half-maximal effect). Summed up:
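Antagonism of retinol-induced RARE reporter activity was measured in C3RL4 cells. Exposure to compounds and 1 uM final retinol lasted 6 hr at 37 C, with luminescence as endpoint.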

Assay [17] is described as follows: qHTS assay to identify small molecule antagonists of the estrogen related receptor (ERR) signaling pathway (AID 1224819). Summed up: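 ERR reporter cell line (NTP) plated at 2,000 cells/well, settled 6 h at 37C/5% CO2, then exposed to LOPAC compounds for 18 h at 37C. One-Glo luciferase luminescence read after 30 min at room temperature.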
A short description of assay [18]: qHTS assay to identify small molecule agonists of the estrogen related receptor (ERR) signaling pathway (AID 1224820). Also: % is scaled to controls: 0 for no effect and ±100 for the full control effect. Summed up: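 An ERR cell line provided by NTP was seeded at 2,000 cells per well and allowed to settle for 6 h before compounds in DMSO were added. After 18 h at 37 C, luciferase activity was measured by One-Glo luminescence.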
Assay [19] deals with estrogen-related receptor alpha (ERRalpha) with PGC-1alpha coactivator, human. Description: qHTS assay to identify small molecule antagonists of the estrogen related receptor signaling pathway with the pleiotropic PPARgamma coactivator (PGC) (AID 1224821; calls by dose curve). Summed up:
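A PGC/ERR cell line supplied by NTP is seeded, allowed 6 h at 37 C, and treated with test compounds in DMSO for 18 h. Signal is then measured as luciferase luminescence using One-Glo.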

In assay [20] the target is Nuclear receptor ROR-gamma (Homo sapiens) (UniProt P51449). Description: qHTS assay to identify small molecule antagonists of the retinoid-related orphan receptor gamma (ROR-gamma) signaling pathway (AID 1159521). Summed up:
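Inducible-expression reporter assay: doxycycline (1 uM final) switched on RORγ in CHO cells bearing a ROR response element-luciferase construct, with test compounds present from 2 h beforehand. Decreased luminescence after 16 h defined antagonist activity.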

Sequence of Retinoic acid receptor RXR-alpha (Homo sapiens) (P19793 whole entry, looked up): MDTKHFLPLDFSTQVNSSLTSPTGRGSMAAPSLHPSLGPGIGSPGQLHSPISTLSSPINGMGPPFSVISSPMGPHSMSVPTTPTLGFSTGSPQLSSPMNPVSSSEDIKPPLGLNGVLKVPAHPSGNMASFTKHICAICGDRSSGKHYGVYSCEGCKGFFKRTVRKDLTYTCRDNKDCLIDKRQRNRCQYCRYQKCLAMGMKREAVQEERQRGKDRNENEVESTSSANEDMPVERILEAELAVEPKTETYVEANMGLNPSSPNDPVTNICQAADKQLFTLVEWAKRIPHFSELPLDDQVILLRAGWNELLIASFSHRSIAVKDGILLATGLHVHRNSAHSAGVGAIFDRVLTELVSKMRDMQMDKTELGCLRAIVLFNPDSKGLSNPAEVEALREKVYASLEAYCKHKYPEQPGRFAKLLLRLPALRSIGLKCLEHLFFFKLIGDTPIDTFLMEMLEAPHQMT

With `C[C@]12CCC(=O)C=C1C=C[C@@H]1[C@@H]2CC[C@@]2(C)[C@H]1CC[C@@]21CCC(=O)O1`, the Potency result in assay [1], in assay [6], in [8], in assay [9], in assay [10] and in assay [11] was “inactive” throughout. Further, the result in assay [2], in assay [3], in assay [4], in assay [5] and in [7] was inactive.
Consider `C=CC(=O)NCOCC(C)C`, for which the Potency result in assay [1], in assay [6] and in assay [9] was “inactive” throughout. The call in assay [2], in [3], in assay [4], in [5], in [7] and in [12] was inactive.
On to `CCc1cccc(N(C)C(N)=Nc2cccc3ccccc23)c1`, for which the Potency entry in [13], in assay [6], in [8], in assay [9], in assay [10] and in assay [11] was “inactive” throughout. For the same compound, the compound was called inactive in assay [2], in assay [3], in assay [4], in [5], in [7] and in [14]. Moreover, the result in assay [15] was inactive.
Take `C[N+](C)(C)CCOC(N)=O`: the Potency result in assay [1], in [13], in [6], in [8], in assay [9] and in assay [10] was “inactive” each time. The Potency entry in assay [16] and in [11] was “inactive” each time. Also, the compound was called inactive in [2], in [3], in assay [4], in assay [5], in assay [7] and in assay [14]. Moreover, the outcome in assay [15] was inactive.
Turning to `O=C(CCCN1CCC(O)(c2ccc(Br)cc2)CC1)c1ccc(F)cc1`, the Potency result in assay [1], in [13], in [6], in assay [9] and in [11] was “inactive” in each case. Also, the compound was classed as inactive in [2], in assay [3], in assay [4], in [5], in assay [7] and in assay [12].
As to `CC1CC(=O)NN=C1c1ccc(NCC(C)(C)NCC(O)COc2cc(Cl)ccc2C#N)cc1` (configuration not stated), the Potency entry in [1], in [13], in assay [6], in assay [10], in assay [16] and in [11] was “inactive” throughout. Moreover, the call in [2], in assay [3], in [4], in assay [5] and in assay [7] was inactive.
Take `Cc1cc(S(=O)(=O)O)ccc1N=Nc1c(O)ccc2ccccc12`: the Potency entry in [1], in assay [6], in assay [16] and in [11] was “inactive” throughout. For the same compound, the call in assay [2], in assay [3], in assay [4], in [5], in assay [7] and in assay [12] was inactive.
As for `N#C[C@@H]1C[C@@H]2C[C@@H]2N1C(=O)[C@@H](N)C12CC3CC(CC(O)(C3)C1)C2`, the Potency result in assay [1], in assay [13], in [6] and in assay [9] was “inactive” in each case. The compound was called inactive in [2], in assay [3], in [4], in [5], in assay [7] and in assay [12].
Take `CCCCC(CC)C(=O)OCCOCCOCCOCCOC(=O)C(CC)CCCC` (configuration not stated): the Potency result in assay [1], in assay [6], in assay [10] and in assay [16] was “inactive” in each case. In addition, the outcome in assay [2], in assay [3], in assay [4], in [5], in assay [7] and in [12] was inactive.
In the case of `CC(=O)[C@H]1CC[C@H]2[C@@H]3C=CC4=CC(=O)CC[C@@]4(C)[C@@H]3CC[C@]12C`, the Potency result in assay [1], in assay [13], in [6], in assay [16] and in [11] was “inactive” each time. The outcome in [2], in assay [3], in [4], in [5], in assay [7] and in assay [12] was inactive.
`CNCCCC1c2ccccc2C=Cc2ccccc21`: the Potency was 29.8 µM (active) in assay [1] and 23.7 µM (active) in [16]. Also, the compound was classed as inactive in [2], in assay [3], in assay [4], in assay [5], in assay [7] and in assay [12]. In addition, the call in [14] and in [18] was inactive. The Potency entry in assay [6], in assay [10], in assay [17] and in [19] was “inactive” each time.
In the case of `CCCOc1ccc(S(=O)(=O)N2CCN(CC)CC2)cc1-c1nc2c(CC)n(Cc3ccccn3)nc2c(=O)[nH]1`, the Potency result in assay [1], in assay [13], in assay [6], in assay [16] and in assay [11] was “inactive” each time. The compound was classed as inactive in assay [2], in [3], in assay [4], in assay [5], in [7] and in assay [12].
As to `Nc1ccc(C(=O)OCCCOC(=O)c2ccc(N)cc2)cc1`, the Potency result in assay [1], in assay [13], in assay [6], in [10] and in assay [16] was “inactive” throughout. For the same compound, the outcome in assay [2], in assay [3], in assay [4], in [5], in [7] and in assay [12] was inactive.
Turning to `Cc1cc(OI)c(C(C)C)cc1-c1cc(C(C)C)c(OI)cc1C`, the Potency entry in [1], in assay [13], in [6], in assay [8], in assay [9] and in [10] was “inactive” each time. Also, the Potency entry in [16] and in assay [11] was “inactive” each time. For the same compound, the call in assay [2], in [3], in [4], in assay [5] and in assay [7] was inactive.
As for `[O]=[Bi]`, the activation in [2] was -0.308% [at 6.95 µM]; in [4], -0.917% [at 6.95 µM]. For the same compound, the activity, negative = cytotoxic in assay [3] is 3.69% [at 6.95 µM]. For the same compound, the activity change, negative = cytotoxicity in assay [5] was 9.83% [at 6.95 µM]. The activity, negative = cytotoxicity in [6] is 7.56% [at 8.39 µM]. Besides, in assay [7], the viability change, negative = cytotoxic was 2.46% [at 6.97 µM]. For the same compound, the activity, negative = inhibition in assay [16] is 92.1% [at 8.39 µM].
As to `CCCCCCCCCCCC[N+](C)(C)CC(=O)[O-]`, the result in assay [2], in assay [3], in [4], in assay [5], in [7] and in [12] was inactive. The Potency result in assay [20], in [16] and in [11] was “inactive” throughout. For the same compound, the Potency in assay [9] was 24.5 µM (active).
